Inconclusive results are not listed. Calls of active or inactive are those of the source. Calls follow the shape of the dose curve; as a rule, active = well fitted inhibition curve with a large enough effect; inconclusive = small, poorly fitted or top-dose-only effect; inactive = flat fitted curve, though single readings scatter. Non-standard residues stand in square brackets, D forms with d. Residues, ends and D or L forms follow the SMILES beside them. Dolaproine = CO[C@@H]([C@@H]1CCCN1)[C@@H](C)C(=O)O; Dil = CC[C@H](C)[C@H](NC)[C@@H](CC(=O)O)OC; NMeV = CN[C@H](C(=O)O)C(C)C

The experiment is described as follows: Identification of antibody-drug conjugate (ADC) payloads which are substrates of ATP-binding cassette drug efflux transporters: ABCG2-H460 cell line. The note with it: H460 MX20 (ABCG2) viability, CellTiter-Glo, 48 h. The source says:
Antibody-drug conjugates (ADCs) feature an antibody recognizing a specific protein joined to a potent toxic payload. Numerous antibody-drug conjugates have received FDA approval; however, clinical resistance arises. Resistance mechanisms include decreased expression or mutation of the antibody target, impaired payload release, or increased expression of ATP-binding cassette (ABC) efflux transporters associated with multidrug resistance. We therefore sought to characterize the interaction of ABC multidrug transporters with ADC payloads. We performed a high-throughput screen with 27 common ADC payloads using cells lines expressing ABC transporters P-glycoprotein (P-gp, encoded by ABCB1) or ABCG2 (encoded by ABCG2). Confirmatory assays were also performed using cells transfected to express P-gp, ABCG2, or MRP1 (encoded by ABCC1). Several commonly used ADC payloads were substrates of P-gp, including calicheamicin gamma1, monomethyl auristatin E, DM1, and DM4. All the pyrrolobenzodiazepines tested - SJG136, SGD-1882, SG2057, and SG3199 - were substrates of P-gp, ABCG2, and MRP1. […] These findings highlight the risk of transporter-mediated resistance with certain ADC payloads and underscore the importance of selecting payloads that evade ABC transporter recognition in future ADC development.
HEK-293 cells were transfected with empty vector (pcDNA) or vector containing the human ABCB1 (MDR-19), ABCG2 (R-5), or ABCC1 gene (MRP1) and were maintained in EMEM with 2 mg/mL G418 added to maintain transporter expression. The HeLa derivative KB-3-1 and the P-gp overexpressing KB-8-5-11 subline were maintained in DMEM; KB-8-5-11 additionally received 100 ng/mL colchicine. H460 parental cells were obtained from the Division of Cancer Treatment and Diagnosis Tumor Repository, National Cancer Institute at Frederick, MD and were cultured in RPMI. The ABCG2 expressing subline H460 MX20 was generated by selecting H460 cells in 20 nM mitoxantrone. Media in all cases was supplemented with 10% FBS and 1% penicillin-streptomycin. We explored 27 common ADC payloads, in two orthogonal, paired cell line sets-a drug selected and transfected set for each transporter--to identify substrates of the ABC transporters P-gp and ABCG2. Compounds were sourced from Levena Biopharma (San Diego, CA), Selleck Chem (Houston, TX), ChemieTek (Indianapolis, IN), or Microsource Discovery Systems (Gaylordsville, CT). Screening was performed as previously described. Briefly, cells were plated at a density of 500 cells/well in 1536 well plates with compounds added using a 1536-head pin tool (Kalypsys, San Diego CA). Cells were incubated with cytotoxic drugs and processed with CellTiter Glo reagent (Promega, Madison, WI) to determine viability after 48 hours. P-gp substrates were identified by comparing compound activity between paired sets of low-expressing (sensitive) and over-expressing (resistant) cell lines.
On the technique in general: In ATP-based viability assays light output follows the ATP content of the culture.
Consider `CCN(C(C)=O)[C@H]1CO[C@@H](O[C@H]2[C@H](O[C@H]3C#C/C=C\C#C[C@]4(O)CC(=O)C(NC(=O)OC)=C3/C4=C\CSSSC)O[C@H](C)[C@@H](NO[C@H]3C[C@H](O)[C@H](SC(=O)c4c(C)c(I)c(O[C@@H]5O[C@@H](C)[C@H](O)[C@@H](OC)[C@H]5O)c(OC)c4OC)[C@@H](C)O3)[C@@H]2O)C[C@@H]1OC`, for which the Potency is 7.5 nM (active).
With `COC(=O)c1cc2c3c(cc(O)c2[nH]1)N(C(=O)c1cc2cc(OC)c(OC)c(OC)c2[nH]1)CC3CCl` (stereo unspecified) the figure was 0.4 nM (active); with `CCc1c2c(nc3ccc(O)cc13)-c1cc3c(c(=O)n1C2)COC(=O)[C@]3(O)CC`, 11.9 nM (active); with `CCN[C@H]1CO[C@@H](O[C@H]2[C@H](O[C@H]3C#C/C=C\C#C[C@]4(O)CC(=O)C(NC(=O)OC)=C3/C4=C\CSSSC)O[C@H](C)[C@@H](NO[C@H]3C[C@H](O)[C@H](SC(=O)c4c(C)c(I)c(O[C@@H]5O[C@@H](C)[C@H](O)[C@@H](OC)[C@H]5O)c(OC)c4OC)[C@@H](C)O3)[C@@H]2O)C[C@@H]1OC`, 1.1 nM (active).
Next, `COc1cccc2c1C(=O)c1c(O)c3c(c(O)c1C2=O)C[C@@](O)(C(=O)CO)C[C@@H]3O[C@H]1C[C@H](N)[C@H](O)[C@H](C)O1`: 377 nM (active); `CC(C)(C)OC(=O)Nc1ccc2[nH]c(C(=O)N3C[C@@H](CCl)c4c3cc(O)c3ccccc43)cc2c1`: 2.1 nM (active).
With `CC[C@]1(O)CC2CN(CCc3c([nH]c4ccccc34)[C@@](C(=O)OC)(c3cc4c(cc3OC)N(C)[C@H]3[C@@](O)(C(=O)OC)[C@H](OC(C)=O)[C@]5(CC)C=CCN6CC[C@]43[C@@H]65)C2)C1` (stereo partly specified) the figure was 533 nM (active); with `CC[C@H](C)[C@@H]([C@@H](CC(=O)N1CCC[C@H]1[C@H](OC)[C@@H](C)C(=O)N[C@@H](Cc1ccccc1)C(=O)O)OC)N(C)C(=O)[C@@H](NC(=O)[C@@H](NC)C(C)C)C(C)C` (H-[NMeV]V[Dil][Dolaproine]F-OH), 5330 nM (active).
With `COc1cc2cc(c1Cl)N(C)C(=O)C[C@H](O)[C@]1(C)O[C@H]1[C@H](C)C1C[C@@](O)(NC(=O)O1)[C@H](OC)/C=C/C=C(\C)C2`, the Potency is 4750 nM (active).
Next, `COc1cccc2c1C(=O)c1c(O)c3c(c(O)c1C2=O)C[C@@](O)(C(=O)CO)C[C@@H]3O[C@H]1C[C@H]2[C@H](O[C@@H]3[C@@H](OC)OCCN32)[C@H](C)O1`: 0.0598 nM (active); `CN(C)CCOc1ccc2[nH]c(C(=O)N3C[C@@H](CCl)c4c3cc(O)c3ccccc43)cc2c1`: 0.2 nM (active).

The record behind these values is PubChem BioAssay AID2061321 (National Center for Advancing Translational Sciences (NCATS), 2025).
